Measurements published in PubChem BioAssay (NCATS).
Inconclusive results are not listed. The source made the active and inactive calls. Calls come from the whole dose curve; as a rule, active = well fitted inhibition curve with a large enough effect; inconclusive = small, poorly fitted or top-dose-only effect; inactive = flat fitted curve, though single readings scatter.
Potency is the fitted concentration of half-maximal effect.

What follows are compounds tested on Zika virus NS2B-NS3 protease (unlinked complex) (assay: Confirmatory screen GU AMC qHTS for Zika virus inhibitors (AID 1347153; note: nearly all actives have a fitted effect of over 70% in size)). Conditions: Recombinant NS2B-NS3 protease, AMC substrate fluorescence.
Description: Assay Submitters (PI): Avindra Nath, Ph.D., National Institute of Neurological Disorders and Stroke (NINDS), Bethesda, MD Radhakrishnan Padmanabhan, Ph.D., Georgetown University (GU), Washington D.C. Zika Virus causes congenital defects, including microcephaly and is associated with Guillain-Barre syndrome, eningoencephalitis and myelitis in infected adult. […] Using a target-based approach, we hope to establish a screening paradigm to uncover novel, cell-active NS2B-NS3 protease (Zika Virus) specific inhibitors from NCATS' collection of small molecules using qHTS. […] Active compounds in the primary screen are re-acquired and re-screened to confirm NS2B-NS3 protease inhibition. Early Translation Branch (ETB) National Center for Advancing Translational Sciences (NCATS), Rockville, MD National Institute of Health (NIH), Bethesda, Maryland
Materials: Padmanabhan lab provided the NS2B hydrophilic domain and NS3 protease domain in a noncovalent complex used for the unlinked assay. Control compound aprotinin is obtained from Thermo Scientific (#78432; Waltham, Massachusetts). NS2B-NS3 AMC substrate (Bz-Nle-Lys-Arg-Arg-AMC; Nle-KRR-AMC) purchased from Bachem (#I-1995; Torrance, CA). Ac-VKTGKR-AMC purchased from Genscript or Bachem, Ac-FAAGKR-AMC purchased from Genscript, Ac-GLVKRR-AMC purchased from Genscript, Ac-LKKR-AMC purchased from Genscript. GU AMC unlinked NS2B-NS3 protease qHTS protocol: Briefly, 3 microL of Zika virus unlinked NS2B-NS3 protease (25 nM for linked final concentration), in assay buffer (10 mM Tris-HCl pH 8.0 with 0.01% Tween 20) was dispensed into a 1,536-well solid-bottom black plate (Greiner Bio One, Monroe, NC). Twenty-three nL of compounds (final concentration range 7.28 nM to 114 microM) or control Aprotinin (final concentration range 3.47 nM to 114 microM) were transferred via Wako Pin-tool (Wako Automation, Richmond, VA). Samples were incubated (room temperature, protected from light) for 15 minutes followed by a 1 microL AMC substrate addition of (final concentration of 10 microM; Km = 18.3 µM). Plates were then read immediately on a ViewLux High-throughput CCD imager (PerkinElmer, Waltham, MA) equipped with standard UV fluorescence optics (340(30) nm excitation, 450(20) nm emission) then incubated (room temperature, protected from light) for 15 minutes (~20% conversion). The change in fluorescence intensity over the 15-minute reaction period was normalized against no-inhibitor and no-enzyme controls and the resulting percent inhibition data were fitted to a 4-parameter Hill equation. Aprotinin was used as the intraplate control.
`N#Cc1ccc(N2N=C3c4ccc(C(=O)O)cc4CC[C@@H]3[C@@H]2C2CCCC2)cc1Cl` was tested, and the Potency was 15.6 µM (active). `Cc1noc(-c2ccc(-c3ccc(CC(=O)O)cc3)cc2)c1NC(=O)O[C@H](C)c1ccccc1Cl` was tested, and the Potency was 31.2 µM (active). For `Cc1cc(C)c2c(c1)C(N(Cc1cc(C(F)(F)F)cc(C(F)(F)F)c1)c1nnn(C)n1)CCCN2CC1CCC(C(=O)O)CC1` (configuration not stated), the Potency was 22.1 µM (active). With `O=C(O)c1cccc(-c2ccc(-c3cn(C(=O)N4CCCCC4Cc4ccccc4)nn3)cc2)c1` (configuration not stated) the Potency was 31.2 µM (active). In the case of `CCCCCCCOc1cc2c(cc1/C(C)=C/c1ccc(C(=O)O)cc1)C(C)(C)CCS2(=O)=O`, the Potency is reported as 8.79 µM (active). `O=C(O)c1ccc(S(=O)(=O)N(Cc2ccc(OC(F)(F)F)cc2)c2ncc(C(F)(F)F)cc2Cl)cc1` was tested, and the Potency was 44.1 µM (active). In the case of `CC#C[C@@H](CC(=O)O)c1ccc(OCc2cccc(-c3ccc(C(F)(F)F)cc3)c2)cc1`, the Potency is reported as 13.9 µM (active). `O=C(Nc1ccc(-c2ccc(Cl)c(Cl)c2)cc1)C1=C(O)c2ccccc2S(=O)(=O)N1` was tested, and the Potency was 44.1 µM (active). `CC(C)C[C@H](C(=O)O)c1cc(-c2ccc(C(F)(F)F)cc2)cc(-c2ccc(C(F)(F)F)cc2)c1` was tested, and the Potency was 15.6 µM (active). In the case of `CCCCCc1ccc(/C=C/C(=O)Nc2cc(Cl)ccc2C(=O)O)cc1`, the Potency is reported as 9.87 µM (active). With `CC#C[C@@H](CC(=O)O)c1ccc(OCc2ccc(CN3CCC4(C=Cc5ccccc54)CC3)s2)cc1` the Potency was 39.3 µM (active). With `O=C(O)c1cc(N(Cc2ccc(C3CCCCC3)cc2)C(=O)c2ccc(Oc3ccccc3)cc2)ccc1O` the Potency was 9.87 µM (active).
